From PubChem BioAssay (NCATS)
A number with no mark means an inactive call. The source made the active and inactive calls. No rule for the calls is given here.

These compounds were tested on HIV-1 nucleocapsid protein NCp7 (binding to TG oligonucleotide) (assay: HIV Nucleocapsid (AID 346;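 also: potency is for inhibitors that block NC binding and lower polarization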)). Conditions: HIV-1 NC / fluorescein-TGTGTGTG probe, fluorescence polarization.
In short: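 Reagents dispensed (10 nM TG4xF, 100 nM HIV-1 NC), plates spun, compounds pin-transferred, then incubated 1 hr at room temperature before FP imaging. Buffer: Hepes pH 7.5, 250mM NaCl, 1uM ZnCl2, 100 uM TCEP, 5 mM 2-mercaptoethanol.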
Potency is read from the fitted curve at half-maximal effect.

SMILES | Potency
Cc1cccc(CNc2ncnc3ccc(-c4ccccc4CN(C)C)cc23)c1 | > 20 µM
CN(C)c1ncc2nc(-c3ccc(F)cc3)c(=O)n(CCC#N)c2n1 | > 4 µM
c1nc(NC2CC2)c2cc(-c3ccoc3)ccc2n1 | > 20 µM
FC(F)(F)c1ccccc1-c1cncnc1NCc1cccnc1 | > 20 µM
Cn1cc(-c2nc3cnc(N4CCOCC4)nc3n(C3CC3)c2=O)c2ccccc21 | > 20 µM
COc1ccc(NC(=O)N2CC3(CCN(C(=O)c4cc(C(F)(F)F)cc(C(F)(F)F)c4)CC3)C2)cc1 | > 20 µM
O=c1c(-c2ccc(Cl)cc2)nc2cnc(Nc3ccccc3)nc2n1C[C@H]1CCCO1 | 0.219 µM (active)
N#CCCn1c(=O)c(-c2cccc(C#N)c2)nc2cnc(Oc3cccc(Cl)c3)nc21 | > 20 µM
COc1ncc2nc(-c3cc(F)cc(F)c3)c(=O)n(C)c2n1 | > 20 µM
Cc1cnc(CNc2cc(-c3cccc(C#N)c3)ncn2)cn1 | > 20 µM
CC(=O)NCCNc1nc(-c2c(C)noc2C)nc2ccccc12 | > 20 µM
Cn1cccc1C(=O)N1CCC[C@@]2(CCN(c3ccncc3)C2)C1 | > 20 µM
COCCn1c(=O)cnc2cnc(Oc3ccccc3)nc21 | > 20 µM
COc1ccc(-c2nc3cnc(N(C)C)nc3n(CCC#N)c2=O)cc1 | > 20 µM
COc1ccc(CNc2nc(-c3ccc(N(C)C)cc3)nc3ccccc23)c(OC)c1 | > 20 µM
CS(=O)(=O)N1CCC[C@@]2(CCN(Cc3ccc(C#N)cc3)C2)C1 | > 20 µM
CCNc1ncc2nc(CCc3ccccc3)c(=O)n(C3CC3)c2n1 | > 20 µM
CNc1nc(-c2cccnc2)nc2ccccc12 | > 20 µM
Cc1cnc(CNc2ncncc2-c2ccccc2CN(C)C)cn1 | > 20 µM
O=c1c(-c2ccc(F)cc2)nc2cnc(N3CCOCC3)nc2n1Cc1ccc(F)cc1 | > 20 µM
CN1CCN(c2ncnc3ccc(-c4ccc5c(c4)OCO5)cc23)CC1 | > 20 µM
O=C(Nc1cccc(F)c1)N1CC2(CCN(C(=O)c3ccco3)CC2)C1 | > 20 µM
O=C(c1ccncc1)N1CCC2(CCN(Cc3ccccc3)CC2)CC1 | > 20 µM
O=c1cnc2cnc(Oc3ccccc3)nc2n1C[C@H]1CCCO1 | > 20 µM
O=C(c1cccc(F)c1)N1CCC2(CCN(Cc3nccs3)CC2)CC1 | > 20 µM
